# Test results taken from PubChem BioAssay AID488789 (Broad Institute, 2010).
# Entries with a potency or affinity are not part of this list. Results filed as inconclusive are left out. Activity calls are given as the source filed them.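 Rule for the calls: active = samples whose fitted half-maximal inhibition concentration is no more than ten times the top valid dose tested; inconclusive = flat response between -70 and -30, or invalid curve fit; inactive = flat within 30 of zero, potency above limit, or signal rising.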
# Target: Trypsin (Sus scrofa) (UniProt P00761)
# Experiment: trypsin protease activity blockade – biochemical, quenched peptide fluorescence, cherry-pick, selectivity assay for Rce1 protease inhibitor project, dose response (AID 488789);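 note: more negative means stronger trypsin inhibition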
# Settings: porcine trypsin, quenched peptide cleavage fluorescence; series mostly up to 10 µM
# Sequence of Trypsin (Sus scrofa) (P00761 whole entry, looked up): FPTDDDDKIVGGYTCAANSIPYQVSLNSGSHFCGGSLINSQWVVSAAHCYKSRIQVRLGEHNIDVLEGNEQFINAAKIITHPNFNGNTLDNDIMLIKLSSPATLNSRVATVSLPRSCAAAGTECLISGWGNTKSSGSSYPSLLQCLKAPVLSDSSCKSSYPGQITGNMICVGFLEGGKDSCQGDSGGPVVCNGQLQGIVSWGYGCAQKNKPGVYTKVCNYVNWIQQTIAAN
row,Compound,outcome
1,COC(=O)c1nc(N)sc1-c1ccc(Cl)c(Cl)c1,inactive
2,CC(C)CC(=O)NC(=S)Nc1ccc(S(=O)(=O)Nc2nccs2)cc1,inactive
3,Cc1ccc(C2(COC(=O)C(C)C)CO2)c(OC(=O)C(C)C)c1 (configuration not stated),inactive
4,CCCCOC(=O)Nc1nc(C)c(C(=O)OCC)s1,inactive
5,O=C(C[n+]1cc2ccccc2c2ccccc21)c1ccccc1,inactive
6,Cc1ccc2nc(N(CCN(C)C)C(=O)c3ccc4ccccc4c3)sc2c1,inactive
7,CCN(CC)c1ccc(C(=O)c2ccccc2C(=O)O)c(O)c1,inactive
8,O=C(COC(=O)c1ccc(S(=O)(=O)N2CCCC2)cc1)NCc1ccccc1,inactive
9,CCC1(c2ccccc2)NC(=O)N(CC(=O)Nc2ccc3c(C)cc(=O)oc3c2)C1=O (configuration not stated),inactive
10,CN(C)CC(C)(C)CNC(=S)NCc1ccc2c(c1)OCO2,inactive
11,CC(=O)c1c(C)oc2ccc(NS(=O)(=O)c3ccc(C(=O)O)cc3)cc12,inactive
12,Nc1nnnn1/N=C/c1cccc(OCc2ccccc2Cl)c1,inactive
13,COC(=O)c1sccc1NC(=O)CSc1nnnn1-c1ccccc1C,inactive
14,O=C(Nc1cccc2ccccc12)c1ccc(OC(=S)N2CCOCC2)cc1,inactive
15,CC(C)N1CCN(S(=O)(=O)c2ccc3ccccc3c2)CC1,inactive
16,C[C@@]12CCC=C[C@H]1[C@H](c1ccc(/C=C/c3ccccc3)cc1F)N(Cc1ccccc1)C2=O,inactive
17,O=C(CCNC(=O)N1CC(=O)Nc2ccccc21)NCCc1cccc(F)c1,inactive
18,COc1ccc(Cc2nc3ccc(C(=O)N4CCCC4)cc3o2)cc1,inactive
19,COC(=O)CSc1nc(N)c2c3c(sc2n1)C(c1ccccc1)SC(c1ccccc1)C3 (configuration not stated),inactive

row,Compound,outcome
1,CC1=NN(c2ccccc2)C(=O)/C1=C\c1ccc(Br)s1,inactive
2,Cc1cc(N2CCOCC2)n2cc(-c3ccccc3)nc2n1,inactive
3,CCN(CC)c1ccc(/C=N/NC(=O)C(O)(c2ccccc2)c2ccccc2)o1,inactive
4,CC(=O)NN1C(=O)c2ccccc2NC1c1ccccc1 (configuration not stated),inactive
5,NC(=O)CSC1=Nc2ccccc2C2=NC(c3ccccc3)C(=O)N12 (configuration not stated),inactive
6,CCn1c(C)nc2c(=O)oc3ccccc3c21,inactive
7,Cc1ccc(-c2csc(N3CCN(c4cc5c(cc4Cl)nc(-c4ccncc4)n5CCOCCO)CC3)n2)cc1,inactive
8,Cc1ccc(/C=N/NC(=O)c2nnn(-c3nonc3N)c2C(C)C)o1,inactive
9,CC(C)c1c(C(=O)N/N=C/c2c[nH]c3ccccc23)nnn1-c1nonc1N,inactive
10,CCOc1cc(CNC2CCCC2)ccc1OCc1ccccc1Cl,inactive
11,CN(C)C(=O)COc1ccc2ccc(=O)oc2c1,inactive
12,COc1ccc(CN2CCN(C(c3ccc(F)cc3)c3ccc(F)cc3)CC2)c(OC)c1OC,inactive
13,CC(CCc1ccccc1)NCC(O)c1ccc(O)c(C(N)=O)c1 (configuration not stated),inactive
14,O=C(Nc1ccc(F)cc1)Oc1ccccc1N1CCOCC1,inactive
15,COc1ccc(-c2cc(C(F)(F)F)nc(SCC(=O)N(C)Cc3cn(C)nc3C)n2)cc1OC,inactive
16,Cc1ccc(C(=O)N/C(=C/c2ccco2)C(=O)Nc2cccc(C(=O)O)c2)cc1,inactive
17,CC(=O)N(C)c1ccc(NC(=O)/C=C/c2ccccc2Cl)cc1,inactive
18,Cc1ccc(NC(=O)CCc2ccc(S(=O)(=O)NC3CCCCC3)cc2)cc1,inactive
